# Measurements published in the supplement of paper PMC3616981.
# ± gives the standard deviation of the averaged measurements.
# Compound: CC(C)c1cccc(C(C)C)c1N1C(=O)c2ccc(O)cc2C1=O
# Assay: BioMAP readout fold decrease vs vehicle (vehicle/treated); higher = stronger decrease of the readout vs vehicle (values <1 mean increase)
# Protocol: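 BioSeek BioMAP human primary cell (co-)culture systems (3C, 4H, LPS, SAg, BE3C, CASM3C, hDFCGF, KF3CT) treated with 5HPP-33 at 1.48, 4.44, 13.3 and 40 µM. Read-outs are protein levels by ELISA, proliferation and SRB total protein. Duplicate rows per assay are averaged as replicates. Tested in ToxCast Phase II for this study; exposure time not stated.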
# 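Note: Co-cultures of keratinocytes, bronchial epithelial and smooth muscle cells, fibroblasts, HUVECs and PBMCs under stimuli like LPS, TNF-α, IFN-γ, IL-1β, TGF-β or EGF, SRB reflecting cytotoxicity.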
Target,BioMAP readout fold decrease (1.48 µM),BioMAP readout fold decrease (4.44 µM),BioMAP readout fold decrease (13.3 µM),BioMAP readout fold decrease (40 µM)
hDFCGF_IP10,1.1 ± 0.1,1.073 ± 0.0033,1.33 ± 0.037,5.47 ± 0.25
LPS_MCP1,1.03 ± 0.028,1.01 ± 0.012,1.02 ± 0.016,2.69 ± 0.19
SAg_SRB,0.9638 ± 0.0049,1.1 ± 0.021,1.299 ± 0.011,1.9 ± 0.097
3C_IL8,0.994 ± 0.019,0.925 ± 0.011,0.7655 ± 0.0039,1.132 ± 0.0075
CASM3C_Proliferation,1.11 ± 0.024,1.58 ± 0.054,1.2 ± 0.23,2.76 ± 0.16
LPS_CD40,1.33 ± 0.17,1.67 ± 0.1,2.699 ± 0.02,4.12 ± 0.32
BE3C_uPAR,1.02 ± 0.013,1.0603 ± 0.00083,1.1 ± 0.012,1.26 ± 0.022
BE3C_MIG,0.992 ± 0.016,1 ± 0.021,1.036 ± 0.0018,1.36 ± 0.19
CASM3C_HLADR,0.895 ± 0.021,0.797 ± 0.061,1.41 ± 0.07,2.61 ± 0.45
LPS_TNFa,0.955 ± 0.077,0.923 ± 0.036,1.26 ± 0.13,1.56 ± 0.35
